Experimental data reported in the supplement of paper PMC11001985.

Legend:
Assay in all cases: lysine labeling ratio R10:1 (500 µM / 50 µM probe), SILAC-ABPP in living cells; higher = lower intrinsic lysine reactivity toward the probe, active = 2 or less
Settings in all cases: HeLa; probe concentrations 500 vs 50 µM
[1] = biological target: ACLY (lysine site: K1080) (UniProt P53396)
Summary of the method: (§1)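 Forward and reverse SILAC label swaps were used with living light and heavy HeLa cells in PBS at room temperature, which were given an alkyne-tagged, disulfide-linked lysine probe at 50 µM or 500 µM. R is the per-lysine filtered median high-probe/low-probe MS1 peptide ratio, with the median then taken across both swap directions. Values are limited to 20.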

ACLY (lysine site: K272) = ACLY (lysine site: K272) (UniProt P53396)
Summary of the method: as §1

ACLY (lysine site: K780) = ACLY (lysine site: K780) (UniProt P53396)
Summary of the method: as §1

ACLY (lysine site: K836) = ACLY (lysine site: K836) (UniProt P53396)
Summary of the method: as §1

ACLY (lysine site: K968) = ACLY (lysine site: K968) (UniProt P53396)
Summary of the method: as §1

ACLY (lysine site: K978) = ACLY (lysine site: K978) (UniProt P53396)
Summary of the method: as §1

[2] = biological target: ADAM10 (lysine site: K273) (UniProt O14672)
Summary of the method: as §1

[3] = biological target: ADAM10 (lysine site: K410) (UniProt O14672)
Summary of the method: as §1

[4] = biological target: ADAM10 (lysine site: K601) (UniProt O14672)
Summary of the method: as §1

[5] = biological target: BACE2 (lysine site: K299) (UniProt Q9Y5Z0)
Summary of the method: as §1

BSG (lysine site: K264) = BSG (lysine site: K264) (UniProt P35613)
Summary of the method: as §1

CALR (lysine site: K159) = CALR (lysine site: K159) (UniProt P27797)
Summary of the method: as §1

CALR (lysine site: K360) = CALR (lysine site: K360) (UniProt P27797)
Summary of the method: as §1

CALR (lysine site: K64) = CALR (lysine site: K64) (UniProt P27797)
Summary of the method: as §1

CAV1 (lysine site: K47) = CAV1 (lysine site: K47) (UniProt Q03135)
Summary of the method: as §1

CDC37 (lysine site: K60) = CDC37 (lysine site: K60) (UniProt Q16543)
Summary of the method: as §1

[6] = biological target: CSDE1 (lysine site: K307) (UniProt O75534)
Summary of the method: as §1

CSTB (lysine site: K91) = CSTB (lysine site: K91) (UniProt P04080)
Summary of the method: as §1

[7] = biological target: DDX50 (lysine site: K271) (UniProt Q9BQ39)
Summary of the method: as §1

[8] = biological target: DDX50 (lysine site: K432) (UniProt Q9BQ39)
Summary of the method: as §1

GART (lysine site: K251) = GART (lysine site: K251) (UniProt P22102)
Summary of the method: as §1

[9] = biological target: HNRNPF (lysine site: K224) (UniProt P52597)
Summary of the method: as §1

[10] = biological target: HNRNPF (lysine site: K87) (UniProt P52597)
Summary of the method: as §1

[11] = biological target: HNRNPF (lysine site: K98) (UniProt P52597)
Summary of the method: as §1

[12] = biological target: HYOU1 (lysine site: K797) (UniProt Q9Y4L1)
Summary of the method: as §1

[13] = biological target: ITIH2 (lysine site: K148) (UniProt P19823)
Summary of the method: as §1

[14] = biological target: ITIH2 (lysine site: K150) (UniProt P19823)
Summary of the method: as §1

[15] = biological target: ITIH2 (lysine site: K190) (UniProt P19823)
Summary of the method: as §1

[16] = biological target: LMAN2 (lysine site: K303) (UniProt Q12907)
Summary of the method: as §1

MDH2 (lysine site: K185) = MDH2 (lysine site: K185) (UniProt P40926)
Summary of the method: as §1

[17] = biological target: NCR3LG1 (lysine site: K101) (UniProt Q68D85)
Summary of the method: as §1

[18] = biological target: NECTIN2 (lysine site: K97) (UniProt Q92692)
Summary of the method: as §1

PHB (lysine site: K240) = PHB (lysine site: K240) (UniProt P35232)
Summary of the method: as §1

[19] = biological target: PODXL (lysine site: K385) (UniProt O00592)
Summary of the method: as §1

[20] = biological target: PODXL (lysine site: K394) (UniProt O00592)
Summary of the method: as §1

[21] = biological target: PODXL (lysine site: K418) (UniProt O00592)
Summary of the method: as §1

[22] = biological target: PODXL (lysine site: K422) (UniProt O00592)
Summary of the method: as §1

[23] = biological target: PODXL (lysine site: K444) (UniProt O00592)
Summary of the method: as §1

[24] = biological target: PSMD6 (lysine site: K130) (UniProt Q15008)
Summary of the method: as §1

[25] = biological target: PSMD6 (lysine site: K372) (UniProt Q15008)
Summary of the method: as §1

[26] = biological target: PTPRK (lysine site: K227) (UniProt Q15262)
Summary of the method: as §1

[27] = biological target: PTPRK (lysine site: K244) (UniProt Q15262)
Summary of the method: as §1

[28] = biological target: PTPRK (lysine site: K262) (UniProt Q15262)
Summary of the method: as §1

[29] = biological target: PTPRK (lysine site: K394) (UniProt Q15262)
Summary of the method: as §1

[30] = biological target: PTPRK (lysine site: K397) (UniProt Q15262)
Summary of the method: as §1

[31] = biological target: PTPRK (lysine site: K722) (UniProt Q15262)
Summary of the method: as §1

[32] = biological target: SACM1L (lysine site: K483) (UniProt Q9NTJ5)
Summary of the method: as §1

[33] = biological target: SLC25A3 (lysine site: K218) (UniProt Q00325)
Summary of the method: as §1

[34] = biological target: SLC25A3 (lysine site: K234) (UniProt Q00325)
Summary of the method: as §1

[35] = biological target: SLC25A3 (lysine site: K252) (UniProt Q00325)
Summary of the method: as §1

[36] = biological target: SLC25A3 (lysine site: K304) (UniProt Q00325)
Summary of the method: as §1

[37] = biological target: SLC25A3 (lysine site: K313) (UniProt Q00325)
Summary of the method: as §1

[38] = biological target: SNAP23 (lysine site: K64) (UniProt O00161)
Summary of the method: as §1

[39] = biological target: TMED10 (lysine site: K145) (UniProt P49755)
Summary of the method: as §1

TPBG (lysine site: K328) = TPBG (lysine site: K328) (UniProt Q13641)
Summary of the method: as §1

TPBG (lysine site: K76) = TPBG (lysine site: K76) (UniProt Q13641)
Summary of the method: as §1

[40] = biological target: TSPAN14 (lysine site: K132) (UniProt Q8NG11)
Summary of the method: as §1

[41] = biological target: UniProt P08729 (lysine site: K273)
Summary of the method: as §1

[42] = biological target: UniProt P08729 (lysine site: K296)
Summary of the method: as §1

[43] = biological target: UniProt P08729 (lysine site: K326)
Summary of the method: as §1

[44] = biological target: UniProt P08729 (lysine site: K331)
Summary of the method: as §1

[45] = biological target: UniProt P08729 (lysine site: K353)
Summary of the method: as §1

[46] = biological target: UniProt P08913 (lysine site: K190)
Summary of the method: as §1

[47] = biological target: UniProt P50895 (lysine site: K482)
Summary of the method: as §1

[48] = biological target: UniProt P50895 (lysine site: K531)
Summary of the method: as §1

[49] = biological target: UniProt Q6ZS17 (lysine site: K71)
Summary of the method: as §1

WLS (lysine site: K161) = WLS (lysine site: K161) (UniProt Q5T9L3)
Summary of the method: as §1

WLS (lysine site: K168) = WLS (lysine site: K168) (UniProt Q5T9L3)
Summary of the method: as §1

YWHAB (lysine site: K70) = YWHAB (lysine site: K70) (UniProt P31946)
Summary of the method: as §1

YWHAZ (lysine site: K85) = YWHAZ (lysine site: K85) (UniProt P63104)
Summary of the method: as §1

Measured: lysine labeling ratio R10:1

PODXL (lysine site: K385), sequence (O00592 whole entry): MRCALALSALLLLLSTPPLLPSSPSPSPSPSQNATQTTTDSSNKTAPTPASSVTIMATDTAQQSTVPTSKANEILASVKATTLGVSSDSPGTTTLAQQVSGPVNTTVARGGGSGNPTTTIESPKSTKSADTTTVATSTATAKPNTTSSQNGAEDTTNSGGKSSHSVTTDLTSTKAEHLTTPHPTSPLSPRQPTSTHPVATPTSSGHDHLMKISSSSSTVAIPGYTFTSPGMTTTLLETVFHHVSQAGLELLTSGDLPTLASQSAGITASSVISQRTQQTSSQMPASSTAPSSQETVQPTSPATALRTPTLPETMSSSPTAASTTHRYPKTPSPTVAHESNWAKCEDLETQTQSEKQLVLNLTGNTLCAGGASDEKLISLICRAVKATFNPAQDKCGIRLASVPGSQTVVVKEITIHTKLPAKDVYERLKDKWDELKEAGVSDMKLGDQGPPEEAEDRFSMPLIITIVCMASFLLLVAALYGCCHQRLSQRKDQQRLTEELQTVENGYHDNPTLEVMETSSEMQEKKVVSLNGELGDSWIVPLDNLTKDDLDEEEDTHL
PODXL (lysine site: K394), sequence (O00592 whole entry): as above
PODXL (lysine site: K418), sequence (O00592 whole entry): as above
PODXL (lysine site: K422), sequence (O00592 whole entry): as above
PODXL (lysine site: K444), sequence (O00592 whole entry): as above
NCR3LG1 (lysine site: K101), sequence (Q68D85 whole entry): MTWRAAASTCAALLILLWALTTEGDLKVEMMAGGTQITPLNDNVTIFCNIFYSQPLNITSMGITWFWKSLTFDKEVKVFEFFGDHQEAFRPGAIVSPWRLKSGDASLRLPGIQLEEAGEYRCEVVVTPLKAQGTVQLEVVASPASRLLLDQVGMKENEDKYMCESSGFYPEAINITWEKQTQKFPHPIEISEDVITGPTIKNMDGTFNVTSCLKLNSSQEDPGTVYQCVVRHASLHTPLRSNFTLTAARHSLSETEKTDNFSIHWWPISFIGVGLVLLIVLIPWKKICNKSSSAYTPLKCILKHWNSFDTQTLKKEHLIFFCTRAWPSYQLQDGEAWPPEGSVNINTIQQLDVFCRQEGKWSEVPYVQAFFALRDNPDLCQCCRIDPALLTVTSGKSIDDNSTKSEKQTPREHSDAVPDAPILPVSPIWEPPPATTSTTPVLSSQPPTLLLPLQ
WLS (lysine site: K161), sequence (Q5T9L3 whole entry): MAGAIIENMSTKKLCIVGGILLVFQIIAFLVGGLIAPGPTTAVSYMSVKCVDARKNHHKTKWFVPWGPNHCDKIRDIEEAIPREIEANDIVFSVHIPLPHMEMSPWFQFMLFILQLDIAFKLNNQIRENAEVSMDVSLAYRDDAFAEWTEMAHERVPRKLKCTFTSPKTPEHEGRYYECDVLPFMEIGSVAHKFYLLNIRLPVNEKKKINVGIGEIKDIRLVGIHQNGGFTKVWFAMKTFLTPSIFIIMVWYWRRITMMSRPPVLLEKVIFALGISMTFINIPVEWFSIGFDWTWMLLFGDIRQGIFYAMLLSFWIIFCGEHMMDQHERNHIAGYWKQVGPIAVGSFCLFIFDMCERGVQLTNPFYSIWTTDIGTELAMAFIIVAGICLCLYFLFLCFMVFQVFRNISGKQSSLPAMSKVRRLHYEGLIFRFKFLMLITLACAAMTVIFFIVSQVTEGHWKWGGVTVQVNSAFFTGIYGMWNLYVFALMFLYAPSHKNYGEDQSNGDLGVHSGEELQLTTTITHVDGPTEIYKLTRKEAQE
WLS (lysine site: K168), sequence (Q5T9L3 whole entry): as above
DDX50 (lysine site: K271), sequence (Q9BQ39 whole entry): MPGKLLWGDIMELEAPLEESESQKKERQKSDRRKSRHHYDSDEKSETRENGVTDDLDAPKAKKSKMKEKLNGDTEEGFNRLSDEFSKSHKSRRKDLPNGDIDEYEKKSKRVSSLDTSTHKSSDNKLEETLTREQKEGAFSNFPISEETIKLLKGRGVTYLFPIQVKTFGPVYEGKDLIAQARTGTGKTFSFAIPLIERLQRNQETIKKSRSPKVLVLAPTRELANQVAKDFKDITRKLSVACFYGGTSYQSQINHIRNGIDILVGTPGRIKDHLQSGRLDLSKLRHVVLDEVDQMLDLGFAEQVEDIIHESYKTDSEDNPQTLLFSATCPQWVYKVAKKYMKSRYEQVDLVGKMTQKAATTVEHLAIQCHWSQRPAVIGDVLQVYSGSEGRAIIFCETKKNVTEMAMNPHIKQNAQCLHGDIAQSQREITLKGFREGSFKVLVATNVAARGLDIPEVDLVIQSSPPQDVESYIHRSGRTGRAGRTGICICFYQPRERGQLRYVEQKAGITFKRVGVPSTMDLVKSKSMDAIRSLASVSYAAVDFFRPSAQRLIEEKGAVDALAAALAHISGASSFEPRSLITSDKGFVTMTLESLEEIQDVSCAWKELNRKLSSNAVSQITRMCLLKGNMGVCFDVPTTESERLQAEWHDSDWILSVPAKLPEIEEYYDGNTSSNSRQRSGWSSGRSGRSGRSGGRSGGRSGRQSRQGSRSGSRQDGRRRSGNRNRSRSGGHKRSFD
DDX50 (lysine site: K432), sequence (Q9BQ39 whole entry): as above
CAV1 (lysine site: K47), sequence (Q03135 whole entry): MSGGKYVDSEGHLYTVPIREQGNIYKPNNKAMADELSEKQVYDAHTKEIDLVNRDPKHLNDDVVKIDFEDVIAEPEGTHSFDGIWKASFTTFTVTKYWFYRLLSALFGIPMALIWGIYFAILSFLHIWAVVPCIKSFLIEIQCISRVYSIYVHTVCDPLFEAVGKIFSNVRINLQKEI
PHB (lysine site: K240), sequence (P35232 whole entry): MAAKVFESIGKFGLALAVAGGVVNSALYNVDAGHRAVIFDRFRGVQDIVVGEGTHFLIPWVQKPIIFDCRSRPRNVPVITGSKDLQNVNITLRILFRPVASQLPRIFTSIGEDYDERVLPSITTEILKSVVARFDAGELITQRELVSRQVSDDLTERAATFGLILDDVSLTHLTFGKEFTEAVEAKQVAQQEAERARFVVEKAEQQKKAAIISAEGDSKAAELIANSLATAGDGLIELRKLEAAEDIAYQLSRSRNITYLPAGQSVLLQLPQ
CDC37 (lysine site: K60), sequence (Q16543 whole entry): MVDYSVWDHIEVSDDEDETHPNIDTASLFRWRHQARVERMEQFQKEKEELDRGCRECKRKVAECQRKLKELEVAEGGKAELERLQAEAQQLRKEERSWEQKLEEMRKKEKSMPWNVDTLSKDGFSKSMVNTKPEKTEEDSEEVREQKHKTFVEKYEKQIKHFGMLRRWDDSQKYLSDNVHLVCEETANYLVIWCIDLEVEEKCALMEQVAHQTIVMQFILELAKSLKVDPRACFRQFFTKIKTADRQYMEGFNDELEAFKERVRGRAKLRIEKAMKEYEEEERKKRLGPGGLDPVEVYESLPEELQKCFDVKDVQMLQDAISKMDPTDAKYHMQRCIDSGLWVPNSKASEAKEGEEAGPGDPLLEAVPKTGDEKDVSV
GART (lysine site: K251), sequence (P22102 whole entry): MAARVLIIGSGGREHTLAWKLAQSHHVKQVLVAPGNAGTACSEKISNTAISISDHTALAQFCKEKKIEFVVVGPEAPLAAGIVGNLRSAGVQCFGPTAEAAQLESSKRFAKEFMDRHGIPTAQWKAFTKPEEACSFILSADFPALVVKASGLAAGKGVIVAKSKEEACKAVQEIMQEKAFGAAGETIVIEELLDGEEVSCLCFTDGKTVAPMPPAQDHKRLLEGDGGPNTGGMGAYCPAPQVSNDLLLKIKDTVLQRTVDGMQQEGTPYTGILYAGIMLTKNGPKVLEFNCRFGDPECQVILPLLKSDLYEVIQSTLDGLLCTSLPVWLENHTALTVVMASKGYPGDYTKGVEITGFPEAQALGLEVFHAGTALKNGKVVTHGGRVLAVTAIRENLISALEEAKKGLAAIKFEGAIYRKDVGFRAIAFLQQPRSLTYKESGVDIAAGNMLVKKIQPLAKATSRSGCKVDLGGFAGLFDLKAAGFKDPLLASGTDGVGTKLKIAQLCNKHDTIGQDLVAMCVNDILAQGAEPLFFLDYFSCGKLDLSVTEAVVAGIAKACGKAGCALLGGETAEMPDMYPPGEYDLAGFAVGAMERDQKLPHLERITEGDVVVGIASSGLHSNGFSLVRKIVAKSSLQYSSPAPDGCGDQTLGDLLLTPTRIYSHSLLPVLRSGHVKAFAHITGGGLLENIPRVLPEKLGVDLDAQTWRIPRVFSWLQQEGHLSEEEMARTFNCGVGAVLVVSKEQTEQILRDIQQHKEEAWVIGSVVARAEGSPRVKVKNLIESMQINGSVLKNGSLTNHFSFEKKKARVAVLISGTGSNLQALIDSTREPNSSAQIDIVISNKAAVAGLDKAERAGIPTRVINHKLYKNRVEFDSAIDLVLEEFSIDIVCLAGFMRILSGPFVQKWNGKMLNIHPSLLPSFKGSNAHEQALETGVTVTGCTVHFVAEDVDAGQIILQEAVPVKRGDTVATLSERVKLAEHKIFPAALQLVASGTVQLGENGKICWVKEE
BSG (lysine site: K264), sequence (P35613 whole entry): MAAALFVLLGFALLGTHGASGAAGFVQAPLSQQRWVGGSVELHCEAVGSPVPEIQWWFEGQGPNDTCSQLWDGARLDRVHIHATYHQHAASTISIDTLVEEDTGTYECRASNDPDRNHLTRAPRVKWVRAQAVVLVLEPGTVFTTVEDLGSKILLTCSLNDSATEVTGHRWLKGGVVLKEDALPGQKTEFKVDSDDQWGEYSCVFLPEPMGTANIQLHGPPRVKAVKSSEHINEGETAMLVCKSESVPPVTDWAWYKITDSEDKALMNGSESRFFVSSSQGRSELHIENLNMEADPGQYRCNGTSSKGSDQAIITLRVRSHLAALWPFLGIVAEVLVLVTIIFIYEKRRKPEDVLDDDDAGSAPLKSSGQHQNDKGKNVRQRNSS
CSTB (lysine site: K91), sequence (P04080 whole entry): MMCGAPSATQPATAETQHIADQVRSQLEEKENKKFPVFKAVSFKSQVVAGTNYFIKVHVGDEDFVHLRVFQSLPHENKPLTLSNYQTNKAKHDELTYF

C#CCNC(=O)CCSSCCC(=O)NCCc1ccc(C=O)c(C=O)c1
inactive: [1] 6.28 | ACLY (lysine site: K272) 2.72 | ACLY (lysine site: K836) 3 | ACLY (lysine site: K968) 4.07 | ACLY (lysine site: K978) 2.77 | [2] 2.98 | BSG (lysine site: K264) 2.59 | CALR (lysine site: K360) 5.32 | CALR (lysine site: K64) 2.12 | CDC37 (lysine site: K60) 2.43 | CSTB (lysine site: K91) 4.21 | GART (lysine site: K251) 5.53 | [9] 6.19 | [10] 2.84 | [11] 3.88 | [12] 6.93 | [13] 3.03 | [14] 3.29 | [15] 4.46 | MDH2 (lysine site: K185) 3.9 | [17] 2.58 | [19] 9.63 | [21] 2.7 | [23] 2.06 | [26] 3.07 | [28] 4.25 | [29] 7.37 | [30] 3.52 | [31] 2.01 | [32] 4.06 | [35] 3.68 | [36] 4.79 | [37] 4.2 | [39] 4.28 | TPBG (lysine site: K76) 2.54 | [41] 3.39 | [42] 3.6 | [43] 5.31 | [44] 5.69 | [45] 9.28 | [46] 2.31 | [48] 2.47 | [49] 5.33 | WLS (lysine site: K161) 9.23 | WLS (lysine site: K168) 5.48 | YWHAB (lysine site: K70) 3.41 | YWHAZ (lysine site: K85) 3.38
active: ACLY (lysine site: K780) 1.27 | [3] 1.51 | [4] 0.81 | [5] 1.18 | CALR (lysine site: K159) 1.52 | CAV1 (lysine site: K47) 1.22 | [6] 1.59 | [7] 0.745 | [8] 1.99 | [16] 1.72 | [18] 0.864 | PHB (lysine site: K240) 1.3 | [20] 0.785 | [22] 0.841 | [24] 0.957 | [25] 0.563 | [27] 1.58 | [33] 0.82 | [34] 1.8 | [38] 1.47 | TPBG (lysine site: K328) 1.99 | [40] 0.603 | [47] 1.94
